From PubChem BioAssay AID2661 (Broad Institute, 2010)
Out of some 320,000 compounds screened, about 240 (0.075%) were called active. Only a selection was taken, and actives are over-represented in it overall. Unmarked numbers belong to inactive results.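 How the source made its calls: active means inhibition at or above 25%, using the most active replicate where run in duplicate; inactive means inhibition below 25%.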

These compounds were tested against Serine/threonine-protein kinase 33 (Homo sapiens) (UniProt Q9BYT3) (assay: STK33 phosphorylation of MBP blockers – biochemical, ADP-Glo luminescence, homogeneous, cell-free, primary screen (AID 2661)). Conditions: purified STK33, MBP phosphorylation, at 10 µM, active compounds read high.
Sequence of Serine/threonine-protein kinase 33 (Homo sapiens) (Q9BYT3 whole entry, looked up): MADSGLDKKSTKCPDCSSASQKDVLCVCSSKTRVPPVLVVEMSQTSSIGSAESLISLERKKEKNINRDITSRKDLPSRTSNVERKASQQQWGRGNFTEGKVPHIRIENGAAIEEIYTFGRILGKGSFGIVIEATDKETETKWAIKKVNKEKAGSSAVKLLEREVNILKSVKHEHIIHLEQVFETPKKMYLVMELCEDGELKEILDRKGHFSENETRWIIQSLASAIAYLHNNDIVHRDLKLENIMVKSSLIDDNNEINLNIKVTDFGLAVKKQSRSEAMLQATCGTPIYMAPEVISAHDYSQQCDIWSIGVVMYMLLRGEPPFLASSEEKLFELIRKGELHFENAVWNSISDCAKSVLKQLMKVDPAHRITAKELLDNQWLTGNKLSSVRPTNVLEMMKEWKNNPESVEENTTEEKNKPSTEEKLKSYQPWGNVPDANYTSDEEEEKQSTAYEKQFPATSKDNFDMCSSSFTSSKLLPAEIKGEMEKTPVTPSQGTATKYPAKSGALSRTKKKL
`O=[N+]([O-])c1ccc(N=Cc2c(O)ccc3ccccc23)cc1` gave an inhibition of -0.767%. With `COc1cccc2sc3cc(NCC[C@@H]4CCCN4C)ccc3c(=O)c12` the inhibition was 4.13%. Work on `COc1ccccc1C(=O)OCC(=O)Nc1cccc(S(=O)(=O)NC2=NCCCCC2)c1` yielded an inhibition of -2.03%. `S=C(Nc1cccc(Cl)c1)Nc1ccc2cn[nH]c2c1` was tested, and the inhibition was 27% (active). In the case of `COc1ccc(S(=O)(=O)N2CCN(CC(=O)N3CCOCC3)CC2)cc1OC`, the inhibition is reported as -0.603%. For `CC(C)Cn1c(SCC(=O)Nc2ccc(Cl)cc2F)nc(O)cc1=O`, the inhibition was -0.953%. With `Cc1ccc(S(=O)(=O)N2CCCCC2)cc1NC(=O)CCNC(=O)c1ccccc1` the inhibition was -0.0957%. Compound `COc1ccc(C(=O)C(C)OC(=O)c2cccc(S(=O)(=O)Nc3c(C)n(C)n(-c4ccccc4)c3=O)c2)cc1` (stereo not drawn) has an inhibition of -0.0798%. In the case of `O=C(Nc1ccccc1-c1nc2ccccc2[nH]c1=O)c1cccs1`, the inhibition is reported as 71.9% (active). `CC(C)(C)OC(=O)C[C@H]1C/C=C\C[C@@H](CC(=O)N[C@H](CO)Cc2ccccc2)C(=O)NC[C@@H](c2ccccc2)OC1=O` gave an inhibition of -0.103%. Work on `COc1ccccc1N=Cc1c(O)c2ccccc2oc1=O` yielded an inhibition of -1.49%. For `COc1ccc2[nH]c(C(=O)N/N=C/c3cc(OC)c(OC)c(OC)c3)cc2c1`, the inhibition was 2.65%. With `CC1(C)CC[C@@]2(C(=O)O)C(C1)C1=CCC3[C@@]4(C)CC[C@H](O)C(C)(C)C4CC[C@@]3(C)[C@]1(C)C[C@H]2O` (stereo partly drawn) the inhibition was -0.618%. Work on `CC(OC(=O)c1ccc(Cl)cc1O)C(=O)NCCC1=CCCCC1` (stereo not drawn) yielded an inhibition of -0.652%. `COc1ccccc1CNC(=O)COC(=O)c1cccs1` showed an inhibition of -1%. For `CC1CCCCC1NC(=O)Cn1cnc2c1c(=O)n(C)c(=O)n2C` (stereo not drawn), the inhibition was 1.66%. Work on `Fc1ccccc1-c1cc2cc3c(cc2cn1)OCO3` yielded an inhibition of 1.15%. In the case of `Cc1ccc(C)c(NC(=O)CN(C)C(=O)COc2ccc3ccccc3c2)c1`, the inhibition is reported as -0.402%. `O=C(Nc1cccc(S(=O)(=O)N2CCOCC2)c1)C12CC3CC(CC(C3)C1)C2` showed an inhibition of -0.903%. `Cc1ccc(NC(=O)Cn2cnc3c(OCc4ccccc4)ncnc32)cc1C` gave an inhibition of -0.221%. In the case of `CCCc1cc(=O)[nH]c(SCC(=O)Nc2ccc(S(=O)(=O)N3CCCC3)cc2)n1`, the inhibition is reported as -1.05%. For `CCc1cccc(CC)c1NC(=S)Nc1ccc2cn[nH]c2c1`, the inhibition was 24.8%. With `C[C@H](NS(=O)(=O)c1ccc(Cl)cc1)C(=O)OCC(=O)N1CCOCC1` the inhibition was -1.2%. With `O=C(COC(=O)c1cccnc1Cl)NC(=O)NC1CCCCC1` the inhibition was -0.374%. `O=C(NNS(=O)(=O)c1c(F)cc(F)c(Cl)c1F)C12CC3CC(CC(C3)C1)C2` was tested, and the inhibition was 0.0785%. `CCN(C[C@H]1N[C@@](CC)(C(=O)OC)[C@H]2C(=O)N(C)C(=O)[C@@H]12)C(=O)Nc1ccc(F)cc1` gave an inhibition of -1.58%. `O=C1N[C@@H](c2ccccc2)COC(=O)[C@H](Cc2ccc(F)cc2)C/C=C\C[C@@H]1CC(=O)N(CCO)Cc1ccccc1` showed an inhibition of 0.44%. `Cc1ccc(NC(=O)c2ccc(Cl)nc2)cc1S(=O)(=O)N1CCOCC1` showed an inhibition of -0.219%. `CC(=O)c1c(C)[nH]c(C(=O)COC(=O)c2cccs2)c1C` gave an inhibition of -3.01%. `COc1cc(OC)cc(C(=O)NCC(=O)OCC(=O)NC(C)CCc2ccccc2)c1` (stereo not drawn) was tested, and the inhibition was -0.78%. Compound `COCCN(CCOC)S(=O)(=O)NC[C@H]1O[C@@H](n2cnc3c(N)ncnc32)[C@H](O)[C@@H]1O` has an inhibition of -0.284%. In the case of `O=C1CC2(CCCC2)C(=O)N1CN1CCN(S(=O)(=O)c2ccc(F)cc2F)CC1`, the inhibition is reported as 0.0533%. With `CC(OC(=O)c1c(F)cccc1F)C(=O)NCCC1=CCCCC1` (stereo not drawn) the inhibition was -0.382%. Work on `COc1ccccc1N(CC(=O)Nc1ccc(C)cc1Cl)S(=O)(=O)c1cccs1` yielded an inhibition of -0.284%. `N=c1c2c(-c3ccccc3)c(-c3ccccc3)oc2ncn1Cc1ccco1` was tested, and the inhibition was 29.3% (active). `Cn1cccc1C(=O)OCC(=O)NCCc1ccccc1` was tested, and the inhibition was -0.939%. Work on `COc1cc(OC)cc(-c2cc3ccc(F)cc3cn2)c1` yielded an inhibition of 1.46%. `C=CC[C@H](CC(=O)N(CCO)Cc1ccccc1)C(=O)N[C@@H](COC(=O)[C@@H](CC=C)Cc1ccc(F)cc1)Cc1ccccc1` was tested, and the inhibition was -2.76%. `C[C@]12CC[C@H](O)CC1=CCC1C2CC[C@@]2(C)C1CC[C@@H]2NC(=O)CCC(=O)O` (stereo partly drawn) gave an inhibition of -0.89%. `O=C(OCCN1C(=O)c2ccccc2C1=O)[C@@H]1CC(O)CN1S(=O)(=O)c1ccccc1[N+](=O)[O-]` (stereo partly drawn) gave an inhibition of -1.85%. For `O=C(Nc1nnc(-c2ccccc2)o1)c1cccc(S(=O)(=O)N2CCOCC2)c1`, the inhibition was -0.807%. `Cc1ccc(C)c(NC(=O)COC(=O)c2nn(C)c(=O)c3ccccc23)c1` was tested, and the inhibition was 0.213%. With `CC(C)(C)OC(=O)C[C@@H]1C/C=C\C[C@@H](CC(=O)N[C@@H](CO)Cc2ccccc2)C(=O)N2CCC[C@H]2COC1=O` the inhibition was -0.177%. `Cc1ccc(C(=O)Nc2ccc3c(c2)OCCO3)cc1S(=O)(=O)N1CCOCC1` showed an inhibition of -0.304%. `CCOC(=O)C1CCN(C(=O)CN2C(=O)NC(C)(c3ccc4cc(OC)ccc4c3)C2=O)CC1` (stereo not drawn) was tested, and the inhibition was -0.656%. Compound `Cc1ccc(CNC(=O)COC(=O)C2CCC2)cc1` has an inhibition of -0.167%. `O=C(CN1C(=O)NC2(CCCCCCC2)C1=O)NCc1ccc(F)cc1` gave an inhibition of 0.305%. For `C[C@H](CO)N1C[C@H](C)[C@H](CN(C)C(=O)Nc2ccc(C(F)(F)F)cc2)Oc2c(NC(=O)c3ccncc3)cccc2C1=O`, the inhibition was -1.64%. Compound `NS(=O)(=O)c1ccc(CNC(=S)NC(=O)c2ccco2)cc1` has an inhibition of -0.0738%. Work on `O=C(NCc1ccc2c(c1)OCO2)c1cc([N+](=O)[O-])ccc1N1CCOCC1` yielded an inhibition of 0.302%. In the case of `COc1ccc(S(=O)(=O)N2CCN(c3cnccn3)CC2)cc1`, the inhibition is reported as 0.373%. `O=C(CCc1ccc(S(=O)(=O)N2CCOCC2)cc1)OCC(=O)c1ccc(Br)cc1` was tested, and the inhibition was 2.88%. With `CN=c1scc(-c2cc(OC)ccc2OC)n1/N=C/c1c(C)[nH]c2ccccc12` the inhibition was -0.488%. Compound `COC(=O)[C@]1(CC(C)C)N[C@H](c2ccc(SC3CCCCC3)cc2)[C@@H]2C(=O)N(C)C(=O)[C@@H]21` has an inhibition of -0.318%. Compound `NC(=O)Nc1ccc(C(=O)OCC(=O)NC2CCCc3ccccc32)cc1` (stereo not drawn) has an inhibition of -0.0928%. `CC(C#N)OC(=O)c1cccnc1SCC(=O)Nc1ccc2c(c1)OCO2` (stereo not drawn) was tested, and the inhibition was 0.605%. For `Cc1csc2nc(COC(=O)c3cccc(N(C)C)c3)cc(=O)n12`, the inhibition was 0.859%. `COc1cc(/C=C/C(=O)OCC(=O)NCCCc2ccccc2)ccc1O` gave an inhibition of -0.517%. `CN(CC(=O)Nc1ccc(C(N)=O)cc1)S(=O)(=O)c1ccc2c(c1)OCCO2` showed an inhibition of -0.492%. In the case of `O=C(COC(=O)c1ccc(O)cc1O)c1ccc2c(c1)OCCO2`, the inhibition is reported as 1.53%. For `COc1ccc(Cl)cc1NC(=O)COC(=O)c1ccc(Br)o1`, the inhibition was -0.284%. `C=CCC[C@H](Cc1ccc(F)cc1)C(=O)OC[C@@H](Cc1c[nH]c2ccccc12)NC(=O)[C@H](CC=C)CC(=O)N[C@H](CO)Cc1ccccc1` showed an inhibition of -0.577%. Compound `CCOC(=O)COc1cc(OCC(=O)OCC)c2c(=O)cc(-c3ccccc3)oc2c1` has an inhibition of -0.944%. `O=C(CSc1nccn1-c1cccc(F)c1)NC1CCCC1` was tested, and the inhibition was 0.473%. `COc1ccc(-c2nc3cnccn3c2NC2CCCCC2)cc1-c1cccc(Cl)c1` showed an inhibition of 0.0525%. Work on `COc1ccc(C(=O)O)cc1S(=O)(=O)NC1CCN(Cc2ccccc2)CC1` yielded an inhibition of -0.986%. `COc1ccc(-c2oc3ncn(Cc4ccco4)c(=N)c3c2-c2ccc(OC)cc2)cc1` showed an inhibition of 0.0388%. Compound `CCOC(=O)[C@H]1[C@H]2COc3cc(OC)ccc3[C@@H]2N2C(=O)CN(Cc3ccc(Cl)cc3)C(=O)[C@@]12C` has an inhibition of 0.914%. With `CC(Oc1ccc2c(-c3ccccc3)cc(=O)oc2c1)C(=O)NC(Cc1c[nH]c2ccccc12)C(=O)O` (stereo not drawn) the inhibition was -3%. With `COc1ccc(Br)cc1CN(C)C(=O)C1CC(=O)N(C2CCCC2)C1` (stereo not drawn) the inhibition was -1.57%. For `CCOc1ccc(Br)cc1S(=O)(=O)Nc1ccc(S(=O)(=O)Nc2cc(C)on2)cc1`, the inhibition was -0.663%. `O=C(COC(=O)c1ccc(F)cc1)NCC1COc2ccccc2O1` (stereo not drawn) was tested, and the inhibition was -0.961%. `Cn1nnnc1SCC(=O)Nc1sccc1C(N)=O` was tested, and the inhibition was 0.459%. For `CCN(C(=O)CSc1cccc[n+]1[O-])c1ccccc1`, the inhibition was -2.46%. `COc1cc(SC)ccc1C(=O)NNC(=O)C1COc2ccccc2O1` (stereo not drawn) gave an inhibition of -1.07%. Compound `CC1CCN(C2=NC(=O)/C(=C/c3cn[nH]c3-c3ccccc3)S2)CC1` has an inhibition of 0.902%. With `O=C(COC(=O)c1ccncc1)Nc1ccc2c(c1)OCO2` the inhibition was 0.121%. `CN(Cc1ccc(F)cc1)C(=O)CN1C(=O)c2ccccc2S1(=O)=O` gave an inhibition of -1.27%.
